Laboratory results as given in PubChem BioAssay (NCATS).
“And” between values parts separate entries of the source, which are not always exact repeats. Equal values may be shown once. Results filed as inconclusive are left out. The source made the active and inactive calls. Unless noted, the call rests on the fitted dose curve; in most records, active means well fitted curve in the direction sought with a large enough effect; inconclusive means small, poorly fitted or top-dose-only effect, or another doubt; inactive means no such curve, though single readings can be large; an effect the other way counts as inactive or inconclusive.

Columns and labels:
[1] = Cell Viability - MRC5 (AID 434; calls by dose curve;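 further: potency means the concentration at half of the fitted maximal effect; cells exposed to compound for 40 hours at 37 °C; potency reflects cytotoxicity seen as loss of intracellular ATP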); conditions: MRC5 lung fibroblast viability, qHTS
In short: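 Decrease in intracellular ATP, quantified by luciferase light output, reflects compound toxicity toward MRC5 cells exposed for 40 hr in complete culture medium. Concentration-response curves, scaled between DMSO and 100 uM tamoxifen, gave AC50 values.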

[2] = Cell Viability - SK-N-SH (AID 435; calls by dose curve;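 further: potency means the concentration at half of the fitted maximal effect; compound exposure lasted 40 h at 37 °C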); conditions: SK-N-SH neuroblastoma cell viability qHTS
In short: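 Human neuroblastoma line, 40 h exposure at 37 °C, ATP quantified via luciferase luminescence; DMSO and 100 uM tamoxifen define 0 and 100% inhibition for AC50 fitting.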

[3] = Cell Viability - NIH 3T3 (AID 541); conditions: NIH 3T3 cell viability, qHTS; activity change, negative = cytotoxicity: at 92.2 µM (top of the series);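 further: plate controls were DMSO alone for no effect and tamoxifen positive control for full effect; nearly all actives have a fitted effect of over 25% in size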
In short: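 In this cytotoxicity screen, acute toxicity is scored as an ATP drop measured by CellTiter-Glo in NIH 3T3 fibroblasts following a 40 hr, 37 °C incubation with compound.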

[4] = Cell Viability - Mesenchymal (AID 546); conditions: mesenchymal cells viability, qHTS; activity change, negative = cytotoxicity: at 91.7 µM (top of the series);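 further: cells exposed to compound for 40 hours before reading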
In short: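 In this qHTS cytotoxicity format, glomerulus-derived human mesenchymal kidney cells received compound for 40 hr, then luciferase-based ATP quantitation. Concentration-response data were fitted with the Hill equation.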

[5] = Cellular Toxicity (caspase-3) HepG2 (AID 654); conditions: HepG2 caspase-3 activation, luminescence, 0% = DMSO only, 100% = tamoxifen; series mostly up to 92.2 µM;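 further: cells exposed to compound for 16 hours before reading; 0% = DMSO alone and 100% = caspase signal from 100 µM tamoxifen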
In short: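 Concentration-response AC50 values reflect caspase-3/7 induction in HepG2 cells after 16 hours of compound exposure, quantified by luminescence from liberated aminoluciferin and referenced to 100 uM tamoxifen as full stimulation.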

[6] = Cellular Toxicity (caspase-3) HUV-EC-C (AID 656); conditions: HUV-EC-C cells, caspase-3 activation (apoptosis), vehicle = 0, 100 µM tamoxifen = 100%; series mostly up to 92.2 µM
In short: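 Concentration-dependent caspase 3/7 induction was assessed in HUV-EC-C cells exposed for 16 hours. Data scaled between DMSO and tamoxifen (100 uM) controls.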

[7] = Cellular Toxicity (caspase-3) BJ (AID 658); conditions: BJ fibroblasts, luminescence, normalized: DMSO 0%, staurosporine 100%; series mostly up to 91.7 µM
In short: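 Plated BJ cells (1000/well) rested 5 hr, received compound for 16 hr at 37 °C, then Caspase-Glo 3/7 reagent for 1 hr at room temperature before luminescence reading.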

[8] = Cellular Toxicity (caspase-3) MRC-5 (AID 659); conditions: MRC-5 cells, luminescence, normalized: DMSO 0%, 10 µM staurosporine 100%; series mostly up to 91.7 µM
In short: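 Apoptosis readout in MRC-5 cells: luciferase light generated after caspase 3/7 cleaves a peptide-aminoluciferin substrate, measured post 16 hr compound incubation at 37 °C.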

[9] = Cellular Toxicity (caspase-3) Mesangial (AID 660); conditions: mesangial cells, normalized: DMSO 0%, 100 µM tamoxifen 100%; series mostly up to 91.7 µM;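 further: combined caspase 3 and 7 activity read by Caspase-Glo luminescence; cells exposed to compound for 16 h before the caspase read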
In short: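 AC50 values come from Hill-equation fits of caspase 3/7 activation, measured as Caspase-Glo luminescence in human glomerular mesangial cells exposed to compound for 16 h at 37 °C; 100% set by 100 uM tamoxifen.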

[10] = Cellular Toxicity (caspase-3) Hek293 (AID 664); conditions: HEK293 caspase-3 activation, DMSO = 0%, 100 µM tamoxifen = 100%; series mostly up to 92.2 µM;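 further: cells exposed to compound for 16 h at 37 °C before readout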
In short: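 Apoptosis readout: Caspase-Glo 3/7 signal in human HEK293 cells following 16-hour compound incubation. Responses scaled between DMSO baseline and 100 uM tamoxifen.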

[11] = Cellular Toxicity (caspase-3) Renal Proximal Tubule (AID 667); conditions: renal proximal tubule cells, primary cells freshly taken from rat, solvent-only wells 0%, staurosporine 100%; series mostly up to 91.7 µM;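 further: cells exposed to compound for 16 hours at 37 °C before detection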
In short: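 Caspase-Glo 3/7 read-out, rat primary kidney proximal tubule cells. Compound exposure 16 h, 37 °C; detection after 1 h at RT. Activity scaled to DMSO and 10 uM staurosporine.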

[12] = MultiTox-Fluor Cytotoxicity Assay - LYMP1-003 - Live Cells (AID 962); conditions: LYMP1-003 lymphoblastoid cells, MultiTox-Fluor live-cell protease fluorescence; series mostly up to 92.2 µM;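 further: 0% = DMSO only and full loss = 92 µM tetraoctylammonium bromide; cytotoxic hits lower the live-cell protease signal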
In short: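 Human lymphoblastoid line LYMP1-003 in complete culture medium, treated 16 hr with titrated compounds. Viable cells quantified via cell-permeant GF-AFC substrate fluorescence; AC50 derived by Hill fitting.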

[13] = Cell Viability - LYMP1-003 - Assay at 40 hr (AID 964); conditions: LYMP1-003 lymphoblastoid viability; series mostly up to 92.2 µM; further: on the % scale 0 is the no-effect control and ±100 the full control effect; nearly all actives have a fitted effect of over 60% in size
In short: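 Acute toxicity is scored as a concentration-dependent loss of intracellular ATP in LYMP1-003 cells (2500/well, complete medium) after 40 hr at 37 C, measured by CellTiter-Glo luminescence; AC50 values derive from standard Hill modelling.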

[14] = Cell Viability - LYMP2-011 (AID 969); conditions: LYMP2-011 lymphoblastoid cells viability; series mostly up to 92.2 µM;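 further: cells exposed to compound for 24 hours; 0% = DMSO only and full inhibition = 92 µM tetraoctylammonium bromide; nearly all actives have a fitted effect of over 60% in size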
In short: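 Cells seeded at 2500 per well rest 5 hr before compound addition, then incubate 24 hr at 37 C. CellTiter-Glo reagent is added for 30 min at room temperature before luminescence detection.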

[15] = Cell Viability - LYMP2-017 (AID 972); conditions: LYMP2-017 lymphoblastoid cell viability; series mostly up to 92.2 µM;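 further: cells exposed to compound for 24 hours at 37 °C; on the % scale 0 is the no-effect control and ±100 the full control effect; nearly all actives have a fitted effect of over 55% in size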
In short: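 In this qHTS format, lymphoblastoid cells in complete medium receive test compound for a day at 37 C before ATP content is quantified by luciferase luminescence. Reported AC50 figures come from standard Hill-equation curve fitting.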

[16] = Cell Viability - LYMP2-007 (AID 979); conditions: LYMP2-007 lymphoblastoid cell viability; series mostly up to 92.2 µM;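 further: cells exposed to compound for 24 h before reading; 0% = DMSO only and the negative end = 92 µM tetraoctylammonium bromide; nearly all actives have a fitted effect of over 60% in size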
In short: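 Measured via luciferase-based ATP quantitation: lymphoblastoid cells, 24 hr compound exposure at 37 C, AC50 from Hill fits.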

[17] = Cell Viability - LYMP2-010 (AID 981); conditions: LYMP2-010 lymphoblastoid cell viability, qHTS; series mostly up to 92.2 µM;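 further: cells exposed to compound for 24 hours at 37 °C; on the % scale 0 is the no-effect control and ±100 the full control effect; nearly all actives have a fitted effect of over 55% in size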
In short: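 This 24 hr viability screen uses LYMP2-010 lymphoblastoid cells, quantifies ATP via luciferase luminescence, and derives AC50 from Hill fits of qHTS concentration-response data.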

[18] = Cell Viability - LYMP2-012 (AID 982); conditions: LYMP2-012 lymphoblastoid cell viability qHTS; series mostly up to 92.2 µM;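 further: cellular ATP by luciferase luminescence where a drop means cytotoxicity; cells exposed to compound for one day before reading; 0% = DMSO only and full loss = 92 µM tetraoctylammonium bromide; nearly all actives have a fitted effect of over 55% in size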
[19] = Cell Viability - LYMP2-018 (AID 985); conditions: LYMP2-018 lymphoblastoid cells, viability (qHTS); series mostly up to 92.2 µM;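 further: plate controls were DMSO only for no effect and tetraoctylammonium bromide at 92 µM for full effect; nearly all actives have a fitted effect of over 50% in size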
In short: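 In this qHTS viability assay, cells are treated for 24 hr and cellular ATP is quantified by luciferase-based luminescence, with tetraoctylammonium bromide as positive control.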

[20] = qHTS Assay for Identification of Small Molecule Inducers of Hypoxia Response (AID 2120; active means well fitted curve in the direction sought with a large enough effect in the signal ratio, with a control signal flat, not every such curve was filed as active; the % refers to the signal ratio; further: 0% is about no effect); conditions: hypoxia response reporter cells, beta-lactamase ratio readout; series mostly up to 104 µM
In short: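 HRE-bla ME-180, 2500 cells/well, 0.5% dialyzed FBS medium; cpd titration, 17 h 37 degrees C; CCF4 2.5 h RT; Ex 405, Em 460/530 ratio -> %Activity, AC50.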

O=[N+]([O-])c1cccc(Cl)c1Cl
inactive: Potency [1] > 92 µM | Potency [2] > 92 µM | Potency [3] | activity change, negative = cytotoxicity [4] 4.81% | outcome [5] | outcome [6] | outcome [7] | outcome [8] | outcome [9] | outcome [10] | outcome [11] | Potency [12] | Potency [13] | Potency [14] | Potency [15] | Potency [16] | Potency [17] | Potency [18] | Potency [19] | outcome [20]

O=C(O)c1ccc(O)cc1O
inactive: Potency [1] > 92 µM | Potency [2] > 92 µM | Potency [3] | activity change, negative = cytotoxicity [4] 5.57% and 9.36% | outcome [5] | outcome [6] | outcome [7] | outcome [8] | outcome [9] | outcome [10] | outcome [11] | Potency [12] | Potency [13] | Potency [14] | Potency [15] | Potency [16] | Potency [17] | Potency [18] | Potency [19] | outcome [20]

CCCN(CCC)C(=O)SCC
inactive: Potency [1] > 92 µM | Potency [2] > 92 µM | Potency [3] | activity change, negative = cytotoxicity [4] 5.65% | outcome [5] | outcome [6] | outcome [7] | outcome [8] | outcome [9] | outcome [10] | outcome [11] | Potency [12] | Potency [13] | Potency [14] | Potency [15] | Potency [16] | Potency [17] | Potency [18] | Potency [19] | outcome [20]

c1ccc2c(c1)c1cccc3ccc4cccc2c4c31
inactive: Potency [1] > 92 µM | Potency [2] > 92 µM | Potency [3] | activity change, negative = cytotoxicity [4] 2.17% | outcome [5] | outcome [6] | outcome [7] | outcome [8] | outcome [9] | outcome [10] | outcome [11] | Potency [12] | Potency [13] | Potency [14] | Potency [15] | Potency [16] | Potency [17] | Potency [18] | Potency [19] | outcome [20]

Cc1cccc([N+](=O)[O-])c1C
inactive: Potency [1] > 92 µM | Potency [2] > 92 µM | Potency [3] | activity change, negative = cytotoxicity [4] 1.97% | outcome [5] | outcome [6] | outcome [7] | outcome [8] | outcome [9] | outcome [10] | outcome [11] | Potency [12] | Potency [13] | Potency [14] | Potency [15] | Potency [16] | Potency [17] | Potency [18] | Potency [19] | outcome [20]

C=Cc1ccccc1Cl
inactive: Potency [1] > 92 µM | Potency [2] > 92 µM | Potency [3] | activity change, negative = cytotoxicity [4] 4.39% | outcome [5] | outcome [6] | outcome [7] | outcome [8] | outcome [9] | outcome [10] | outcome [11] | Potency [12] | Potency [13] | Potency [14] | Potency [15] | Potency [16] | Potency [17] | Potency [18] | Potency [19] | outcome [20]
